# High-throughput results from PubChem.
# HT1080 IDH1KD tx = kills HT-1080 cells with IDH1 knockdown | 360,000 tested, 2% active | HT-1080 IDH1 knockdown viability, ATP luminescence, 48 h | AID 686971 | Potency, µM (top dose mostly 46.1 µM), without a hit: top-dose activity, negative = toxicity, actives largely listed as cytotoxic;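 note: potency is the fitted concentration of half-maximal effect; 0% = DMSO wells and -100% = cell-free medium wells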
#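 Cytotoxicity counter-line: IDH1KD HT-1080, 48 h, CellTiter-Glo. Curves classed by r2, magnitude and activity.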
# TDP1 cell CPT = DT40-hTDP1 cell growth loss with CPT | chicken DT40 Tdp1-/-;hTDP1 cells + 20 nM CPT, ATP luminescence, 48 h | AID 686979 | 420,000 tested, 12% active | Potency, µM (top dose mostly 46.2 µM), for the others: top-dose activity change, negative = growth inhibition, usual class: inhibitors; note: potency is the fitted concentration of half-maximal effect; nearly all actives have a fitted effect of over 55% in size
#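 Chicken DT40 Tdp1-/- cells stably complemented with human TDP1 were seeded at 400 cells/well in medium containing 20 nM camptothecin, exposed to pin-transferred compounds, and grown at 37 °C for at least 48 hr. Viability was read as ATP luminescence.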
# TDP1 cell noCPT = qHTS for Inhibitors of human tyrosyl-DNA phosphodiesterase 1 (TDP1): qHTS in cells in absence of CPT. DT40 Tdp1-/- hTDP1 cells, no CPT, ATP luminescence, 48 h. 420,000 tested, 15% active. AID 686978, 2013. Potency, µM (highest dose often 46.2 µM), inactives show at the highest dose activity change, negative = growth inhibition, usual class: inhibitors; note: potency is the fitted concentration of half-maximal effect; nearly all actives have a fitted effect of over 55% in size
#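 Camptothecin absent (DMSO only). Human TDP1-complemented DT40 knockout cells, 400 cells/well, 37 °C for minimum 48 hr; ATP measured via CellTiter-Glo, 30 min dark incubation, luminescence.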
# HT1080-NT tox = kills 2HG-producing HT-1080-NT fibrosarcoma cells | HT-1080-NT fibrosarcoma viability, CellTiter-Glo ATP luminescence, 48 h | Potency, µM (highest dose often 46.1 µM), without a hit: at the highest dose activity, negative = less viability, actives largely listed as cytotoxic | 360,000 tested, 1.6% active;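 note: NT is the 2HG producing partner of a matched IDH1 knockdown line; potency is the fitted concentration of half-maximal effect; 0% = DMSO-treated cells and -100% = media-only wells without cells; nearly all actives have a fitted effect of over 55% in size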
#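 Luminescent CellTiter-Glo readout after 48 hours of compound exposure at 37 degrees C defined viability of HT-1080-NT cells. Activity was normalized to DMSO wells and cell-free media wells; concentration-response curves were fitted and assigned curve classes.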
# IL-1B inflam inh = inflammasome signaling inhibition, IL-1 beta readout | THP-1 LPS/ATP IL-1B secretion, AlphaLISA, 16 h; hits give low values | activity change, % at 57.5 µM | 360,000 tested, 4.7% active; in the data active = activity change below about -50%; inconclusive = mostly about -30% to -49%
#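 Secreted IL-1B measured by AlphaLISA bead assay after 16 h compound exposure of THP-1 cells; compounds (final up to 57.5 uM) added 1 h before LPS (250 ng/mL) and ATP (1.25 mM) stimulation; lower signal means less secretion.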
# * marks the source's active call; other numbers are inactive results; u = inconclusive; x = no result given; [ ] = remark or other dose. Compounds with a hit are over-represented: about 19% of the library has one in this group of screens. Unless noted, calls come from the whole dose curve; as a rule, active = well fitted curve in the direction sought with a large enough effect; inconclusive = small, poorly fitted or top-dose-only effect, or another doubt; inactive = no such curve, though single readings can be large; an effect the other way counts as inactive or inconclusive. Unless noted, % is set by controls: 0 for no effect and ±100 for the full control effect.
SMILES,HT1080 IDH1KD tx,TDP1 cell CPT,TDP1 cell noCPT,HT1080-NT tox,IL-1B inflam inh
O=Nc1ccc(O)c2ncccc12,u,0.58µM*,0.92µM*,12µM*,-98*
COCCCNC(=S)N(Cc1cccnc1)Cc1ccc(OC)c(OC)c1,13%,-8%,-11%,22%,-9
O=C(NCc1ccccc1)c1ccccc1C(=O)c1ncc[nH]1,18%,-1%,-1%,13%,-1
Cc1cccc(CN2C(=O)c3ccccc3Sc3ccc(C(=O)O)cc32)c1,-8%,10%,2%,0%,-1
COC(=O)Nc1ccc(S(=O)(=O)N2CCCc3ccccc32)cc1,1.4µM*,2.6µM*,2.3µM*,8.9µM*,49
CCc1ccccc1NC(=O)Cn1c(=O)n(C(C)C)c(=O)c2oc3ccccc3c21,x,-22%,u,x,x
Cc1ccc(OCC(=O)OC2=C(C(=O)c3ccccc3)N(C)S(=O)(=O)c3ccccc32)cc1,x,u,4.1µM*,x,x
COc1ccc(C2CC(=O)c3c(O)cc(O)cc3O2)cc1O (configuration not stated),15%,-6%,u,0%,-7
NC(=O)C1CCCN(S(=O)(=O)c2ccc3ccccc3c2)C1 (configuration not stated),2%,4%,16%,-10%,24
NC(=S)NN=Cc1nccc2ccccc12,u,2.3µM*,2.1µM*,4.1µM*,109
Cc1cccc(OCc2nnc(SCC(=O)O)n2Cc2ccccc2)c1,13%,8%,3%,13%,1
CC(C)c1ccc(NC(=O)c2cc3c(s2)-c2ccccc2SC3)cc1,x,18µM*,u,x,x
Cc1ccc(OCC(=O)Nc2ccc3nn(-c4ccc(Cl)cc4)nc3c2)cc1,x,7%,-15%,x,x
O=C(C[C@H]1C[C@H](C(=O)N2CCCCC2)[C@@]2(CCc3ccccc3)c3[nH]c4cc(-c5ccco5)ccc4c3CCN2C1=O)NCc1ccco1,-6%,u,u,-8%,-51*
Cn1cc([N+](=O)[O-])c(C(=O)Nc2nccs2)n1,u,4%,13%,u,-98*
COCCCn1c(-c2ccc(S(=O)(=O)N3CCOCC3)cc2)csc1=Nc1ccccc1,-15%,18µM*,15µM*,-2%,0
COc1ccc2c(c1)CCc1c(C(=O)Nc3ccc(F)c(Cl)c3)noc1-2,x,-17%,-12%,x,x
O=S1(=O)c2c(F)cccc2OC(COCc2ccccc2)CN1C1CCCC1 (configuration not stated),-9%,u,21µM*,-5%,-6
Cc1ccc(S(=O)(=O)/N=C(/Nc2ccccc2C)c2ccccc2)cc1,-12%,u,u,9%,-7
Cc1ccc(C)c(NC(=O)C(=O)NCCc2c[nH]c3ccccc23)c1,-15%,-29%,u,24%,-22
CC1Cc2ccccc2N1S(=O)(=O)c1cccc(C(=O)c2nccn2C)c1 (configuration not stated),-25%,-18%,-29%,-27%,13
Cc1nc(Nc2ccc(S(N)(=O)=O)cc2)sc1-c1ccccc1,u,u,18µM*,u,-80*
CN(C)c1cccc2c(C=C(C#N)C#N)ccc(N(C)C)c12,2%,u,u,11%,-95*
CCCCC(=O)N(C)c1c(CC)nc2c(OCC3CCCCC3)cccn12,u,u,21µM*,u,-22
CCOc1cc2c(cc1OCC)C(c1ccccc1)N(c1ccccc1)C(=O)C2 (configuration not stated),u,16µM*,16µM*,u,-18
SMILES,HT1080 IDH1KD tx,TDP1 cell CPT,TDP1 cell noCPT,HT1080-NT tox,IL-1B inflam inh
O=S(=O)(c1ccccc1)c1cnn(-c2ccccc2)c1-c1ccc(F)cc1,-21%,-16%,-2%,-3%,-3
CC(C)C[C@H]1CN([C@@H](CC(C)C)CN2CCCC2CN2C(=S)NC[C@@H]2Cc2ccccc2)C(=S)N1CC1CCCCC1 (some centres not stated),16µM*,16µM*,u,-29%,-7
CC(/C=C1\SC(=O)N(CC(=O)Nc2cccc(O)c2)C1=O)=C\c1ccccc1,u,-1%,u,u,-57*
Cc1ccc(C)c(S(=O)(=O)N2CCN(C(=O)c3ccccc3Cc3ccccc3)CC2)c1,-14%,11%,u,-19%,-59*
Oc1ccc(Br)cc1/C=N/Nc1nc(N2CCCCC2)nc(N2CCOCC2)n1,-3%,15µM*,u,-2%,u
COc1ccc(OC)c(CNC(=O)CN(c2ccc(C)cc2)S(=O)(=O)N(C)C)c1,x,-14%,-20%,x,x
COc1ccccc1NCC(=O)n1nc(C)cc1C,-5%,-10%,-16%,-6%,-10
Cc1cc(Cl)ccc1OC(C)C(=O)Nc1ccccc1N1CCOCC1 (configuration not stated),-16%,u,u,0%,-58*
O=C(CCSc1nc(-c2ccc3c(c2)OCO3)cc(C(F)(F)F)n1)NCc1ccccc1,u,u,15µM*,-12%,15
COC(CNC(=O)Cn1nc(Cc2ccncc2)c2ccccc2c1=O)OC,0%,3%,-20%,2%,-8
O=C(/C=C/c1ccc(Br)o1)Nc1nccs1,-9%,u,u,-16%,18
CCN(CC(=O)Nc1c(F)cccc1F)C(=O)CCN1C(=O)C2CCCCC2C1=O (configuration not stated),6%,2%,-13%,15%,9
O=C(NC(=S)N1CCCC(C(F)(F)F)C1)c1ccc(F)cc1 (configuration not stated),-13%,18µM*,23µM*,0%,-23
COC(=O)c1sc2nc(C)c([N+](=O)[O-])c(C)c2c1N,-4%,-24%,-22%,-4%,17
Cn1c(OCc2cccnc2)nc2c1c(=O)n(Cc1ccc(Br)cc1)c(=O)n2C,4%,u,u,-1%,-53*
N#CCC(=O)N/N=C/c1ccc(Sc2nc3ccccc3s2)o1,-17%,1%,-27%,3%,11
CCOC(=O)/C(C(N)=NCC(C)C)=C(/O)c1ccccc1,-3%,-25%,u,1%,-81*
COc1cc2c(cc1NC(=O)COC(=O)[C@@H](NC(=O)c1ccccc1)C(C)C)oc1ccccc12,-3%,u,u,-14%,10
O=C(Nc1cccc(C(F)(F)F)c1)C1Cc2c(-c3cccc(F)c3)ccnc2O1 (configuration not stated),u,u,u,u,0
COc1cccc(NC(=O)Cc2csc(NC(=O)Nc3ccccc3OC)n2)c1,3%,u,u,7%,12
O=C(N[C@@H]1C/C=C\C[C@@H](CC(=O)N(CCO)Cc2ccccc2)C(=O)N[C@@H](c2ccccc2)COC1=O)OCC1c2ccccc2-c2ccccc21,-1%,7.3µM*,6.5µM*,-8%,9
CC(=O)N1CCC(=NNc2ncc(C(F)(F)F)cc2Cl)CC1,-10%,u,u,-19%,111
COc1cccc(-c2nc(=S)c3c(o2)CCCC3)c1,3%,-13%,-19%,9%,-10
